This note sets out measurements from PubChem BioAssay (NCATS).

Records with an inconclusive call do not appear. A number with no mark means an inactive call. Activity calls are given as the source filed them. The call rests on the fitted dose curve.
On the % scale 0 is the no-effect control and ±100 the full control effect.

A short description of the first assay: Primary qHTS for Huh7 cytotoxicity: counterscreen for inhibitors of MERS-S pseudotyped particle cell entry (AID 1479147). Particulars: cell viability read-out; series mostly up to 57.1 µM; activity change, negative = cytotoxicity: at the top concentration.
As to `COC(=O)[C@H]1[C@H]2C[C@@H]3c4[nH]c5cc(OC)ccc5c4CCN3C[C@H]2C[C@@H](OC(=O)c2cc(OC)c(OC)c(OC)c2)[C@@H]1OC`, the result was inactive.
Consider `CCC[C@H](N[C@@H](C)C(=O)N1[C@H](C(=O)O)C[C@@H]2CCCC[C@@H]21)C(=O)OCC`, for which the “activity change, negative = cytotoxicity” value was -19.1%.
`Oc1ccc(C2CNCCc3c2cc(O)c(O)c3Cl)cc1` (stereo not drawn): the “activity change, negative = cytotoxicity” value was 2.53%.
On the same count and under the same terms, the value for `O=C1c2cccc3c2[C@H](CCC3)CN1[C@@H]1CN2CCC1CC2` was -8.47%.
Take `Nc1[nH]c(=O)ncc1F`: the outcome was inactive.
As for `CCOC(=O)N1CCC(=C2c3ccc(Cl)cc3CCc3cccnc32)CC1`, the “activity change, negative = cytotoxicity” value is -23.9%.
Same read-out and setting: in the case of `O=c1c(O)c(-c2ccc(O)c(O)c2)oc2cc(O)cc(O)c12` it was -28.2%.
Regarding `Oc1ccc(Cl)cc1Cc1ccccc1`, the result was inactive.
As to `Clc1ccc2c(c1)C(N1CCNCC1)=Nc1ccccc1O2`, the “activity change, negative = cytotoxicity” value was 0.445%.
Take `Cc1c(O)cccc1C(=O)N[C@@H](CSc1ccccc1)[C@H](O)CN1C[C@H]2CCCC[C@H]2C[C@H]1C(=O)NC(C)(C)C`: the result was inactive.
Take `CCN(CC)CCNC(=O)c1cc(Cl)c(N)cc1OC`: the “activity change, negative = cytotoxicity” value is 0.958%.
On to `CNS(=O)(=O)Cc1ccc2[nH]cc(CCN(C)C)c2c1`, for which the outcome was inactive.
On the same count and under the same terms, in the case of `CO/N=C(\C(=O)N[C@@H]1C(=O)N2C(C(=O)O)=C(CSc3nc(=O)c(O)nn3C)CS[C@H]12)c1csc(N)n1` it was “inactive”.
On to `CCN(CC)CCCC(C)Nc1ccnc2cc(Cl)ccc12` (stereo not drawn), for which the “activity change, negative = cytotoxicity” value is -1.34% [at 26.4 µM].
For the compound `NCCC(O)(P(=O)(O)O)P(=O)(O)O`, the “activity change, negative = cytotoxicity” value was 1.45%.
With `Cc1cn([C@H]2C=C[C@@H](CO)O2)c(=O)[nH]c1=O`, the result was inactive.
Turning to `Cn1c(=O)c2c(ncn2CC(O)CO)n(C)c1=O` (stereo not drawn), the “activity change, negative = cytotoxicity” value was 2.54%.
Turning to `CCCC(CCC)C(=O)O`, the outcome was inactive.
Regarding `CN1C(=O)CC(C)(c2ccccc2)C1=O` (stereo not drawn), the “activity change, negative = cytotoxicity” value was -10.6%.
Consider `Cn1cnc([N+](=O)[O-])c1Sc1ncnc2nc[nH]c12`, for which the “activity change, negative = cytotoxicity” value is -18.3%.
As to `CCCCNc1ccc(C(=O)OCCOCCOCCOCCOCCOCCOCCOCCOCCOC)cc1`, the “activity change, negative = cytotoxicity” value was -1.45%.
On the same count and under the same terms, in the case of `COc1ccccc1Oc1c(NS(=O)(=O)c2ccc(C(C)(C)C)cc2)nc(-c2ncccn2)nc1OCCO` it was -1.81%; in that of `Cc1ccc(NC(=O)c2ccc(CN3CCN(C)CC3)cc2)cc1Nc1nccc(-c2cccnc2)n1`, -23.3%.
With `CCCN1C[C@H](CSC)C[C@@H]2c3cccc4[nH]cc(c34)C[C@H]21`, the result was inactive.
Regarding `CC(=O)O[C@]1(C(C)=O)CC[C@H]2[C@@H]3C=C(C)C4=CC(=O)CC[C@]4(C)[C@H]3CC[C@@]21C`, the “activity change, negative = cytotoxicity” value was -4.89%.
Same read-out and setting: the value for `CC[C@@]1(O)C(=O)OCc2c1cc1n(c2=O)Cc2cc3c(CN(C)C)c(O)ccc3nc2-1` was -12.4%; that for `Cc1ccc(-c2cc(C(F)(F)F)nn2-c2ccc(S(N)(=O)=O)cc2)cc1` was -2.65%.

The nature of the next assay: Primary qHTS for inhibitors of MERS-S pseudo-typed particle cell entry (AID 1479149). Further: nearly all actives have a fitted effect of over 60% in size. Further: potency means the concentration at half of the fitted maximal effect. Particulars: MERS-S pseudotyped particle entry, luciferase; series mostly up to 57.1 µM; activity change, negative = inhibition: at the top concentration.
With `CCCCc1oc2ccc(NS(C)(=O)=O)cc2c1C(=O)c1ccc(OCCCN(CCCC)CCCC)cc1`, the Potency is 17.8 µM (active).
Turning to `Oc1ccc(C2CNCCc3c2cc(O)c(O)c3Cl)cc1` (stereo not drawn), the compound was called inactive.
As to `Cc1oncc1C(=O)Nc1ccc(C(F)(F)F)cc1`, the “activity change, negative = inhibition” value is -90.8%.
For the compound `O=C(c1ccc(OCCN2CCCCC2)cc1)c1c(-c2ccc(O)cc2)sc2cc(O)ccc12`, the Potency was 11.2 µM (active).
For `Oc1ccc(Cl)cc1Cc1ccccc1`, the “activity change, negative = inhibition” value was 2.67%.
With `NNc1nncc2ccccc12`, the “outcome” value is “inactive [at 26.4 µM]”.
The same measure, in the same setting: the value for `Clc1ccc2c(c1)C(N1CCNCC1)=Nc1ccccc1O2` was “inactive”.
Turning to `Cc1c(O)cccc1C(=O)N[C@@H](CSc1ccccc1)[C@H](O)CN1C[C@H]2CCCC[C@H]2C[C@H]1C(=O)NC(C)(C)C`, the “activity change, negative = inhibition” value is -16.9%.
Take `CCN(CC)CCNC(=O)c1cc(Cl)c(N)cc1OC`: the compound was classed as inactive.
For the compound `CC(=O)N(O)CCCCCNC(=O)CCC(=O)N(O)CCCCCNC(=O)CCC(=O)N(O)CCCCCN`, the “activity change, negative = inhibition” value was -6.2%.
Turning to `CNS(=O)(=O)Cc1ccc2[nH]cc(CCN(C)C)c2c1`, the result was inactive.
Consider `CO/N=C(\C(=O)N[C@@H]1C(=O)N2C(C(=O)O)=C(CSc3nc(=O)c(O)nn3C)CS[C@H]12)c1csc(N)n1`, for which the compound was classed as inactive.
With `NCCC(O)(P(=O)(O)O)P(=O)(O)O`, the “activity change, negative = inhibition” value is -21.8%.
Still for that read-out and setting: the value for `Cc1cn([C@H]2C=C[C@@H](CO)O2)c(=O)[nH]c1=O` was -15.7%.
For the compound `Nc1nc(N)c2nc(-c3ccccc3)c(N)nc2n1`, the “activity change, negative = inhibition” value is 3.92%.
On the same count and under the same terms, in the case of `CC(C)C[C@H](NC(=O)[C@H](CCc1ccccc1)NC(=O)CN1CCOCC1)C(=O)N[C@@H](Cc1ccccc1)C(=O)N[C@@H](CC(C)C)C(=O)[C@@]1(C)CO1` it was -97.1%.
On the same count and under the same terms, the value for `NC(=O)N/N=C/c1ccc([N+](=O)[O-])o1` was -16.8%; that for `CC(C)C[C@H](NC(=O)[C@H](Cc1ccccc1)NC(=O)c1cnccn1)B(O)O` was -93.2%.
As to `O[C@@H](c1cc(C(F)(F)F)nc2c(C(F)(F)F)cccc12)[C@H]1CCCCN1`, the result was inactive.
Turning to `Cc1ccc(-c2cc(C(F)(F)F)nn2-c2ccc(S(N)(=O)=O)cc2)cc1`, the result was inactive.

Another assay is described as follows: Primary qHTS for Vero E6 cytotoxicity: counterscreen for inhibitors of SARS-S pseudo-typed particle cell entry (AID 1479150). The conditions noted are these: cell viability; series mostly up to 57.1 µM; activity change, negative = cytotoxicity: at the top concentration.
Take `COC(=O)[C@H]1[C@H]2C[C@@H]3c4[nH]c5cc(OC)ccc5c4CCN3C[C@H]2C[C@@H](OC(=O)c2cc(OC)c(OC)c(OC)c2)[C@@H]1OC`: the “activity change, negative = cytotoxicity” value was 4.36%.
Take `CCC[C@H](N[C@@H](C)C(=O)N1[C@H](C(=O)O)C[C@@H]2CCCC[C@@H]21)C(=O)OCC`: the compound was classed as inactive.
For the compound `Oc1ccc(C2CNCCc3c2cc(O)c(O)c3Cl)cc1` (stereo not drawn), the “activity change, negative = cytotoxicity” value is -5.13%.
Same read-out and setting: in the case of `O=C1c2cccc3c2[C@H](CCC3)CN1[C@@H]1CN2CCC1CC2` it was -1.02%.
In the case of `Nc1[nH]c(=O)ncc1F`, the compound was classed as inactive.
Consider `CCOC(=O)N1CCC(=C2c3ccc(Cl)cc3CCc3cccnc32)CC1`, for which the “activity change, negative = cytotoxicity” value was -4.25%.
Turning to `O=c1c(O)c(-c2ccc(O)c(O)c2)oc2cc(O)cc(O)c12`, the call was inactive.
As to `O=C(c1ccc(OCCN2CCCCC2)cc1)c1c(-c2ccc(O)cc2)sc2cc(O)ccc12`, the “activity change, negative = cytotoxicity” value is -18.3%.
As to `Oc1ccc(Cl)cc1Cc1ccccc1`, the “activity change, negative = cytotoxicity” value was 0.568%.
Still for that read-out and setting: the value for `Clc1ccc2c(c1)C(N1CCNCC1)=Nc1ccccc1O2` was 4.79%.
For `Cc1c(O)cccc1C(=O)N[C@@H](CSc1ccccc1)[C@H](O)CN1C[C@H]2CCCC[C@H]2C[C@H]1C(=O)NC(C)(C)C`, the result was inactive.
Same read-out and setting: the value for `CCN(CC)CCNC(=O)c1cc(Cl)c(N)cc1OC` was “inactive”.
In the case of `CC(=O)N(O)CCCCCNC(=O)CCC(=O)N(O)CCCCCNC(=O)CCC(=O)N(O)CCCCCN`, the “activity change, negative = cytotoxicity” value was -2.62%.
In the case of `CNS(=O)(=O)Cc1ccc2[nH]cc(CCN(C)C)c2c1`, the compound was called inactive.
`CO/N=C(\C(=O)N[C@@H]1C(=O)N2C(C(=O)O)=C(CSc3nc(=O)c(O)nn3C)CS[C@H]12)c1csc(N)n1`: the “activity change, negative = cytotoxicity” value is 3.57%.
In the case of `CCN(CC)CCCC(C)Nc1ccnc2cc(Cl)ccc12` (stereo not drawn), the “outcome” value was “inactive [at 26.4 µM]”.
Turning to `NCCC(O)(P(=O)(O)O)P(=O)(O)O`, the “activity change, negative = cytotoxicity” value was -4.41%.
Consider `Cc1cn([C@H]2C=C[C@@H](CO)O2)c(=O)[nH]c1=O`, for which the “activity change, negative = cytotoxicity” value was 4.77%.
The same measure, in the same setting: in the case of `Cn1c(=O)c2c(ncn2CC(O)CO)n(C)c1=O` (stereo not drawn) it was -6.02%; in that of `CCCC(CCC)C(=O)O`, 3.59%.
As for `Nc1nc(N)c2nc(-c3ccccc3)c(N)nc2n1`, the “activity change, negative = cytotoxicity” value was -14.7%.
In the case of `CN1C(=O)CC(C)(c2ccccc2)C1=O` (stereo not drawn), the compound was classed as inactive.
Regarding `NC(=O)N/N=C/c1ccc([N+](=O)[O-])o1`, the compound was classed as inactive.
Take `Cn1cnc([N+](=O)[O-])c1Sc1ncnc2nc[nH]c12`: the “activity change, negative = cytotoxicity” value was -23.2%.
In the case of `CCCCNc1ccc(C(=O)OCCOCCOCCOCCOCCOCCOCCOCCOCCOC)cc1`, the result was inactive.
On to `COc1ccccc1Oc1c(NS(=O)(=O)c2ccc(C(C)(C)C)cc2)nc(-c2ncccn2)nc1OCCO`, for which the “activity change, negative = cytotoxicity” value was -13.3%.
Regarding `Cc1ccc(NC(=O)c2ccc(CN3CCN(C)CC3)cc2)cc1Nc1nccc(-c2cccnc2)n1`, the “activity change, negative = cytotoxicity” value was -8.42%.
For `CCCN1C[C@H](CSC)C[C@@H]2c3cccc4[nH]cc(c34)C[C@H]21`, the result was inactive.
Same read-out and setting: in the case of `CC(=O)O[C@]1(C(C)=O)CC[C@H]2[C@@H]3C=C(C)C4=CC(=O)CC[C@]4(C)[C@H]3CC[C@@]21C` it was “inactive”.
On to `CC[C@@]1(O)C(=O)OCc2c1cc1n(c2=O)Cc2cc3c(CN(C)C)c(O)ccc3nc2-1`, for which the “activity change, negative = cytotoxicity” value is -22.7%.
Take `Cc1ccc(-c2cc(C(F)(F)F)nn2-c2ccc(S(N)(=O)=O)cc2)cc1`: the call was inactive.
